We go through 91 molecules from PubChem BioAssay AID540308 (The Scripps Research Institute Molecular Screening Center, 2011).

Out of some 360,000 compounds screened, about 3,500 (0.97%) were called active. The full list was thinned out, with actives kept by preference. Unmarked numbers belong to inactive results.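 How the source made its calls: active means activation above a per-plate cutoff, the mean activation of sample wells on that plate plus 3 SD (cut at about 8% in these data); inactive means the rest.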

The target of this experiment is Melanocortin receptor 4 (Homo sapiens) (UniProt P32245). Briefly: activators of MC4R beta-arrestin recruitment – cell-based, luminescence, agonist arm of biased-ligand search, primary screen (AID 540308). The conditions noted are these: U2OS MC4R beta-arrestin complementation, at 8.9 µM, hits give high values, percent of melanotan II response, DMSO zero. Background: Recruitment of arrestin is a read-out of receptor activation apart from second messengers.
Melanocortin receptor 4 (Homo sapiens), sequence (P32245 whole entry, looked up): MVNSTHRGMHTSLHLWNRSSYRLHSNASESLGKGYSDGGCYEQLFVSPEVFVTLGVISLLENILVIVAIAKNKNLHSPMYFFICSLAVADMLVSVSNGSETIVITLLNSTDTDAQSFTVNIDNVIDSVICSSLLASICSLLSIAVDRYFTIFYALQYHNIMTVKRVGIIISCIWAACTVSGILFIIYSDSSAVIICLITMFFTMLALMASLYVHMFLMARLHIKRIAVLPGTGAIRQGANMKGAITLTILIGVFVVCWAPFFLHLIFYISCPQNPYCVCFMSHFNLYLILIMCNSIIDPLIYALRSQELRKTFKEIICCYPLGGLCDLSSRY
For the molecule `COc1cccc(-c2cnc3c(NC(C)=O)cc(-c4cc(F)ccc4OC)cn23)c1`, the activation was 29.8% (active). Take `Cn1c(=O)c2cc(NC(=O)NCCc3cccs3)ccc2n1Cc1cccc(C(F)(F)F)c1`: the activation is -0.26%.

With `Cc1nc(C(F)(F)F)ccc1C(=O)N1CCC1(C)C(=O)NS(=O)(=O)c1ccc(F)cc1F` (stereo unspecified), the activation is 1.24%. In the case of `CN(C)CCN(C(=O)C1=COCCO1)c1nc2ccc(Cl)cc2s1` it was 1.13%; in that of `COC(=O)c1cc(S(=O)(=O)N2CCN(c3cc(C)ccc3C)CC2)c[nH]1`, 9.07% (active); in that of `COc1ccc(Nc2nc(NCc3ccco3)nc(N/N=C/c3ccccc3Cl)n2)cc1`, -2%. Turning to `O=C(O)c1ccc(/C=N/NC(=S)NCc2ccccc2)cc1`, the activation is 0.6%. In the case of `CC1(C(=O)Nc2cccc(Oc3ccccc3)c2)CCN1Cc1ccccc1Cl` (stereo unspecified) it was -1.51%; in that of `CCc1nc2c(OCc3ccc(C(F)(F)F)cc3)cccn2c1N(C)C(=O)CC(C)C`, -1.6%. For `Cc1ccc(NC(=O)COc2ccc(/C=C3/NC(=O)NC3=O)cc2)cc1` the value was -1.81%; for `O=C(NCc1cccnc1)c1cc(C2CCCN(C(=O)CCCc3ccccc3)C2)on1` (stereo unspecified), 0.26%; for `CCC(=O)N1CCCC1(C)C(=O)Nc1ccc2c(c1)CCN2C(C)=O` (stereo unspecified), -1.65%. In the case of `CC(=O)NC(c1ccccc1)c1nc(-c2ccccc2C)cs1` (stereo unspecified), the activation was 0.3%.

As to `CC(C)Oc1c(Br)cc(Br)cc1/C=N/NC(N)=S`, the activation was 22.7% (active).

For the molecule `NC(Cc1ccc(F)cc1)c1csc(Nc2nncc3ccccc23)n1` (stereo unspecified), the activation was 6.94%. In the case of `CCc1ccc2c(c1)NC(=O)C2(C)Cc1ccc(OC(F)(F)F)cc1` (stereo unspecified) it was -0.4%; in that of `Cc1ccc(S(=O)(=O)NCCC(=O)Nc2ccc(C)c(Cl)c2)cc1C`, 10.6% (active); in that of `N#CC(=C1CCCC1)c1nc(-c2ccc(Cl)cc2)cs1`, -1.29%. `CCOc1cc(/C=N/NC(=O)OC)ccc1OCCSc1ccc(Cl)cc1`: the activation was 4.19%. `O=C(Cn1nnc(-c2ccccc2)n1)N/N=C/c1ccc(-c2ccc(Cl)cc2)o1`: the activation is 9.43% (active). In the case of `CC1(C(=O)Nc2cccc3cccnc23)CCN1C(=O)CCC1CCCC1` (stereo unspecified), the activation was 0.32%. As for `CC1(C(=O)O)CCN1C(=O)/C=C/c1ccccc1` (stereo unspecified), the activation was 0.27%.

Consider `CC(=O)Oc1ccc(NC(=O)CCC2CCCCC2)c(C(=O)O)c1`, for which the activation was 0.62%. In the case of `CCCCC(=O)N(C)c1c(CC)nc2c(OCc3ccc(S(C)(=O)=O)cc3)cccn12` it was 0.14%.

As to `COc1ccccc1CNC(=O)c1cc(-c2cc(Cl)ccc2C)n[nH]1`, the activation was -0.81%.

For the molecule `COc1ccc(-c2ccc(C(=O)NC(C)C)c3occc23)c(C)c1`, the activation is 1.66%. For `CN(C)C(=O)c1cccc(-c2cnc3sc(NCc4ccc5c(c4)OCO5)nn23)c1`, the activation is 0.82%. For `CC(=O)Nc1cc(-c2ccc(N3CCN(C)CC3)cc2)cn2c(-c3cccc(C(=O)N(C)C)c3)cnc12` the value was 0.62%; for `CC(C)(C)CC(=O)Nc1nc(C(N)Cc2ccc(C(F)(F)F)cc2)cs1` (stereo unspecified), 9.49% (active); for `C[C@H](NC(=O)[C@@H]1Cc2ccccc2CN1C(=O)OC(C)(C)C)C(=O)NC1CCCC1`, -3.11%.

Take `Cc1ccc(Nc2nnc(SCC(=O)c3cc4ccccc4o3)s2)cc1C`: the activation is 11% (active). With `COc1ccc(S(=O)(=O)N2CCC(C(=O)OCC(=O)c3ccccc3)CC2)cc1[N+](=O)[O-]`, the activation is 31.7% (active). For `CN1CCN(C(=O)c2ccc(-c3cc4nc(NCc5cccnc5)n(C)c(=O)c4s3)cc2)CC1` the value was -1.19%; for `CCOC(=O)C1(C)CCCN(C(=O)c2cccc(Cl)c2)C1` (stereo unspecified), 0.39%.

For `COc1ccc(/C=C/C(=O)c2c(O)cc(OC)cc2OC)cc1`, the activation was -0.69%.

Take `Cc1ccc(F)c(S(=O)(=O)NC(=O)C2(C)CCN2C(=O)c2ccco2)c1` (stereo unspecified): the activation is 0.44%. For `CC(Oc1ccc(Br)cc1)C(=O)NCC(c1ccco1)N1CCCCC1` (stereo unspecified) the value was 0.14%; for `CCCOc1ccc(F)cc1-c1cc(C(=O)Nc2ccc(F)cc2)[nH]n1`, 0.53%. For `CCN(CC(=O)Nc1ccccc1C(=O)NC1CC1)Cc1cccs1`, the activation is -0.58%.

As to `Cn1c(=S)sc2ccc3ccccc3c21`, the activation is 18.2% (active). Consider `CC1(C(=O)Nc2cccc3c2CCCC3)CCN1C(=O)C1(c2ccccc2)CC1` (stereo unspecified), for which the activation was 1.08%. In the case of `CCNC(=O)C1(C)CCN(Cc2ccc(C(=O)OCC)o2)C1` (stereo unspecified) it was -1.16%; in that of `CCCC(=O)N1CCC1(C)C(=O)NS(=O)(=O)c1ccc(Cl)cc1` (stereo unspecified), -0.17%; in that of `Cc1ccc(SCC(=O)N2CCN(c3ccc(F)cc3)CC2)cc1`, -0.3%. Turning to `C=CCn1c(CNC(=O)c2ccco2)nnc1SCC(=O)c1ccc(OC)cc1`, the activation is -1.26%. For `NC(=O)Nc1ccc(C(=O)OCC(=O)NC2CCCc3ccccc32)cc1` (stereo unspecified) the value was -2.32%.

Regarding `COCCNC(=O)C1CCCN(Cc2ccccc2Cl)CC1` (stereo unspecified), the activation was -0.57%.

For the molecule `O=C(/C=C/c1c(Cl)cccc1Cl)NCc1ccccc1`, the activation was 19.2% (active). In the case of `COc1ccccc1Nc1ncnc2c1oc1ccccc12` it was 0.07%; in that of `Oc1c(Br)cc(/C=N/NC(=S)NCC2CCCO2)cc1Br` (stereo unspecified), -1.36%; in that of `CC1(C(=O)NS(=O)(=O)c2cccc(F)c2)CCN1C(=O)Cc1cc(F)ccc1F` (stereo unspecified), -0.76%. For `O=C(OCc1cn(-c2ccc(Cl)c(Cl)c2)nn1)c1ccccc1Cl` the value was 16.5% (active); for `O=c1c2c(-c3ccccc3)ccnc2[nH]n1-c1ccccc1`, -0.95%.

Take `Cc1ccc(O)c(NC(=S)NC(=O)COc2ccc(Br)cc2)c1`: the activation was 19.5% (active). Regarding `COc1cccc(CNc2nc(NCc3cccs3)nc3ccsc23)c1`, the activation was -1.2%.

Turning to `CCOC(=O)c1nn(-c2ccccc2F)c2nc(Nc3ccccc3)cc(=O)n12`, the activation is 10.2% (active). `CCc1nc2ccc(C(=O)NC3CCN(Cc4ccccc4)CC3)cn2c1N(CC)CCOC`: the activation was 4.51%. In the case of `Cc1ccccc1S(=O)(=O)NC(=O)C1(C)CCN1C(=O)Cc1ccc(Cl)cc1Cl` (stereo unspecified) it was -1.27%. For `O=C(c1cc(-c2ccc(O)cc2)on1)N1CCOCC1`, the activation was -1.26%. For `Cc1nc(C(F)(F)F)ccc1C(=O)N1CCC1(C)C(=O)NS(=O)(=O)c1ccccc1` (stereo unspecified), the activation was -2.41%. For `COc1ccc(Nc2cc(=O)oc3ccccc23)cc1`, the activation is -0.49%. Consider `OC(c1ccc(Cl)c(F)c1)c1ncc(-c2ccccc2Cl)[nH]1` (stereo unspecified), for which the activation is 5.44%. Consider `CCCCOC(=O)c1[nH]c(C)c(C(=O)OC)c1C`, for which the activation is -0.04%. In the case of `CCc1ccc(-c2cc(C(=O)NN3CCN(C)CC3)c3ccccc3n2)cc1` it was -0.59%. Take `COc1cc(C(O)c2nc(-c3cccc(C(=O)O)c3)cs2)ccc1F` (stereo unspecified): the activation is -1.9%. As for `CC(OC(=O)c1ccc([N+](=O)[O-])cc1)C(=O)NCC1CCCCC1` (stereo unspecified), the activation is -1.32%. For the molecule `OC(c1ccc(Cl)cc1)c1ncc(-c2ccc(Cl)cc2)[nH]1` (stereo unspecified), the activation is 1.64%. In the case of `Fc1ccccc1/C=N/Nc1cc(N2CCCCC2)ncn1`, the activation was 12.1% (active). In the case of `Nc1nnn(CC(=O)N/N=C/c2ccccc2)n1` it was -0.81%. As to `Cc1ccc(/C=C(\C#N)C(=O)Nc2cccc3ncccc23)o1`, the activation is 0.31%. For `Oc1ccccc1N1CCN(c2ncnc3sc(-c4ccccc4)cc23)CC1` the value was 14.4% (active); for `COC(=O)c1ccc(S(=O)(=O)N2CCC(c3nc4ccccc4o3)CC2)cc1`, -0.95%. Regarding `O=C(NCc1ccc(F)cc1)c1cc(C2CCCCN2C(=O)c2ccccn2)on1` (stereo unspecified), the activation was 1.1%. Take `COc1ccc(S(=O)(=O)N2CCCCC2c2cc(C(=O)NCc3ccc(F)cc3)no2)cc1` (stereo unspecified): the activation was -0.38%.

With `O=C(NCCO)c1cccc(-c2cccc3nccn23)c1`, the activation was -1.27%. With `COc1cccc2cc(-c3cc(=O)oc4cc(C)c(O)cc34)oc12`, the activation was 1.6%.

For `CC(=O)c1cccc(-c2cnc3c(NC=O)cc(-c4cccc(C(=O)N(C)C)c4)cn23)c1`, the activation is 6.06%. Regarding `CCCCc1ccc(S(=O)(=O)NC(=O)C2(C)CCN2C(=O)c2c(C)noc2C)cc1` (stereo unspecified), the activation was -2.14%. For `COc1ccc(Cl)cc1-c1cc(C(=O)Nc2cc(OC)c(OC)c(OC)c2)[nH]n1` the value was 3.58%; for `COc1ccc2oc(=O)cc(-c3cc4ccccc4o3)c2c1`, 8.24% (active); for `C/C(=N\Nc1ccc(Cl)nn1)c1ccccc1O`, -0.38%.

Take `Cc1cccnc1CC(C)NC(=O)c1cc(COc2cncc(Cl)c2)on1` (stereo unspecified): the activation is 0.62%. In the case of `COc1cc(C2C(C(=O)Nc3ccc(F)cc3)=C(C)Nc3nc(CCCO)nn32)cc(OC)c1OC` (stereo unspecified) it was -1.43%; in that of `O=C(COC(=O)c1ccccc1NC(=O)c1ccco1)Nc1ccc2c(c1)OC(F)(F)O2`, 10.1% (active). In the case of `CCN(CCN(C)C)C(=O)c1ccc2nc(C)c(N(C)C(=O)CCc3ccccc3)n2c1` it was 0.87%; in that of `CCOC(=O)c1c(-c2ccc(C)cc2C)csc1NC(=O)CSc1nnnn1C`, 14.8% (active). In the case of `CCc1nc2ccc(C(=O)Nc3ccc(OC)c(OC)c3)cn2c1N(C)C(=O)c1cccc(OC)c1`, the activation was -1.68%.

Consider `Nc1cccc(-c2cncc(N3CCN(Cc4ccccn4)CC3)n2)c1`, for which the activation was -0.96%. Turning to `CC(=O)c1ccc(-c2cnc3c(NC=O)cc(-c4cccc(NS(C)(=O)=O)c4)cn23)cc1`, the activation was -0.24%. For `CCc1ccc(OC2(C)CCN(CCOc3ccc(C)cc3)C2)cc1` (stereo unspecified) the value was 3.54%; for `Cc1ccc(NC(=O)c2sc3nc(N)c(C#N)cc3c2N)cc1`, 7.55%.
